Compound activity (PubChem BioAssay)
Shown are actives, neighbours in structure and some others; about 7.3% of the full set was active somewhere.
FMDV antiviral – High Throughput Screening for Foot and Mouth Disease Virus Antivirals; Potency, µM (doses to about 57.9 µM), without a hit: at the highest dose activity change, negative = inhibition, usual class: inhibitors; FMDV antiviral cell-based qHTS; 1.2% of 410,000 active; calls by dose curve; tested in HEK293T cells; also: read-out not given here; potency is read from the fitted curve at half-maximal effect; nearly all actives have a fitted effect of over 45% in size
HCMV antiviral – qHTS Assay for inhibitors of the human cytomegalovirus (HCMV); HFF cells, HCMV-luciferase reporter, 72 h; stronger effect = lower value; activity change, negative = inhibition, % at 57.5 µM; 4.5% of 410,000 active; AID 1259415, 2018; in the data active = activity change below about -60%; inconclusive = no clear call, values can overlap the other calls; inactive = above about -39%
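Human foreskin fibroblasts infected with luciferase-reporter HCMV at MOI 1 PFU/cell, compounds at two doses. Luciferase measured 72 h post infection; normalized to buffer-only basal and Salinomycin (10uM) controls.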
HCV inhibitor – qHTS Assay for Inhibitors of Hepatitis C Virus (HCV); Potency, µM (doses to about 41.8 µM), for inactives: top-dose activity change, negative = inhibition, most hits filed as inhibitors; AID 651820, 2012; Huh7.5.1 HCVcc-Cre infection, luciferase reporter, 44 h; 3.4% of 340,000 active; active = well fitted inhibition curve with a large enough effect; inconclusive = small, poorly fitted or top-dose-only effect, or another doubt; inactive = no such curve, though single readings can be large or run the other way; also: potency is read from the fitted curve at half-maximal effect
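Whole-lifecycle infectious HCVcc-Cre system; cells 1,000/well, compound then virus (~0.5 moi) added 4 h after plating, 44 h culture. Luciferase read 15 sec following 15 min substrate incubation, room temp.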
Vaccinia Venus – qHTS for Stage-Specific Inhibitors of Vaccinia Orthopoxvirus: Venus Reporter Primary qHTS. Potency, µM (top dose mostly 36.5 µM), without a hit: top-dose activity change, negative = inhibition, most hits filed as inhibitors. 0.46% of 330,000 active. AID 720580, 2013. Vaccinia virus Venus reporter expression, fluorescence; calls by dose curve; tested in A549 cells; also: potency is read from the fitted curve at half-maximal effect; nearly all actives have a fitted effect of over 30% in size
VACV mCherry inh – qHTS for Stage-Specific Inhibitors of Vaccinia Orthopoxvirus: mCherry Reporter Primary qHTS; 0.63% of 310,000 active; Vaccinia virus mCherry reporter infection, fluorescence; AID 720579, 2013; Potency, µM (top dose mostly 36.5 µM), for inactives: at the top dose activity change, negative = inhibition, most hits filed as inhibitors; calls by dose curve; tested in A549 cells; also: potency is read from the fitted curve at half-maximal effect; nearly all actives have a fitted effect of over 35% in size
Numbers without * were called inactive; i = inactive; ? = inconclusive; · = no result given; ! = repeats disagree; [ ] = dose if it differs, or a comment. % is scaled to controls: 0 for no effect and ±100 for the full control effect.

SMILES	FMDV antiviral	HCMV antiviral	HCV inhibitor	Vaccinia Venus	VACV mCherry inh
CCCCN(C)CCCNC(=O)Cn1ncc2c3ccccc3n(Cc3ccccc3F)c2c1=O	0.0%	-104.6*	·	?	?
c1cncc(-c2nc(NCCCn3ccnc3)c3ccccc3n2)c1	-10.6%	-67.2*	?	-1.4%	-8.2%
Cc1cc(C)cc(NC(=O)C(=O)NCC(c2ccc3c(c2)OCO3)N2CCN(C)CC2)c1 (stereo unspecified)	-16.3%	-30.1	·	-12.9%	-24.1%
CCOc1ccc(CCNC(=O)c2ccc(CS(=O)Cc3ccc(Cl)cc3)o2)cc1OCC (stereo unspecified)	-11.3%	-30.2	2.51µM*	·	·
CC(=O)Nc1ccc(OCCOc2ccc(NC(C)=O)cc2)cc1	-2.1%	13.8	18.7%	·	·
Cc1ccc(NC(=O)C[n+]2cc(-c3ccc(C)cc3)n3c2CCC3)cc1	3.1%	-7.9	?	-14.9%	-1.8%
COc1ccc(C(=O)/C=C/c2ccc(N3CCCCC3)c([N+](=O)[O-])c2)c(OC)c1	?	-21.3	-23.6%	?	11.2µM*
FC(F)(F)c1nc(NCc2cccnc2)c2ccccc2n1	-24.6%	-61.9*	-25.1%	-12.6%	-14.3%
O=C(COC(=O)c1ccccc1C(=O)c1ccc(Cl)c([N+](=O)[O-])c1)NC1CCCCCC1	?	·	12.6µM*	·	·
C=C1C(=O)OC2C1CCC(C)C1C=CC(=O)C12C (stereo unspecified)	?	-96.8*	?	?	11.2µM*
Cc1ccc(NC(=O)C(=O)NCC(c2cccnc2)N2CCN(Cc3ccccc3)CC2)cc1C (stereo unspecified)	-14.6%	-15.0	·	-17.3%	-20.9%
CCOCc1c(C(=O)N2CCN(CCOc3ccc(Cl)cc3)CC2)oc2ccccc12	?	-23.9	5.62µM*	-6.8%	-21.5%
Cc1ccc(C)n1C1C(=O)N(C)c2c(F)cccc21 (stereo unspecified)	·	1.4	·	·	·
CCOC(=O)N1CCN(C(=O)CSCC(=O)Nc2nc(-c3ccc(Cl)s3)cs2)CC1	?	44.5	11.2µM*	·	·
O=C1c2cccc3c(N4CCCCC4)ccc(c23)C(=O)N1c1cccc(O)c1	-10.3%	-83.7*	?	151.2%	-19.1%
COc1cc(C)c(C)cc1S(=O)(=O)Nc1cccc(-c2ccc(N3CCOCC3)nn2)c1	11.2%	21.7	·	-8.1%	i
Cc1cccc2sc(N(CCCN(C)C)C(=O)CN3C(=O)c4ccccc4C3=O)nc12	-11.0%	-33.7	-22.8%	·	·
CCc1nn(C(C)C(=O)NCCc2ccccc2)c(=O)c2cc3occc3n12 (stereo unspecified)	9.5%	-15.2	-29.2%	·	·
Cc1cc(N2CCN(S(=O)(=O)c3ccc(Cl)cc3)CC2)c2ccccc2n1	·	-87.2*	11.2µM*	?	?
COc1ccccc1-c1nnc(SCC(=O)Nc2ccc(Cl)cc2Cl)o1	-3.3%	59.9	-5.6%	·	·
Cc1nn(-c2cccc(Cl)c2)c2nc(-c3cccnc3)cc(C(F)(F)F)c12	-13.1%	-32.6	·	-2.5%	-5.4%
CCn1c(-c2ccccc2F)nc2cc(NC(C)=O)cc(C(=O)N(C)Cc3c(C)nc4ccccn34)c21	-0.4%	·	·	0.0%	-5.6%
COc1cccc(CSc2nc(-c3ccccc3OC)nc3c2Cc2c(CO)cnc(C)c2O3)c1	?	-25.7	·	?	?
Cc1nn(C)c(C(=O)Nc2ccc(S(=O)(=O)NC34CC5CC(CC(C5)C3)C4)cc2)c1Br	-19.0%	·	10µM*	?	12.6µM*
COc1ccc(C(C[N+](=O)[O-])c2c(C)cc3ccccn23)c(OC)c1 (stereo unspecified)	?	23.6	-9.0%	4.6%	1.9%
SMILES	FMDV antiviral	HCMV antiviral	HCV inhibitor	Vaccinia Venus	VACV mCherry inh
Cc1ccc(-c2nc3ccccc3o2)cc1NC(=O)c1cccc2c(Cl)cccc12	-3.4%	-2.3	·	?	?
O=C(Cn1ncc2c3ccccc3n(Cc3cccc(Cl)c3)c2c1=O)N1CCCCCC1	-22.4%	-10.2	·	-15.2%	-6.0%
O=C(NC1CCCCCCC1)c1cc(COc2ccc3ncccc3c2)on1	3.55µM*	?	?	-17.7%	-24.9%
Cc1ccc(Cl)cc1NC(=O)Cn1nc2c(cc1=O)CC(C)CC2 (stereo unspecified)	-15.1%	-32.2	·	-9.7%	-14.4%
CC(C)(C)c1ccc(S(=O)(=O)N2CCN(c3nc(-c4ccccc4)nc4ccccc34)CC2)cc1	·	·	·	-13.4%	-13.0%
CCCCC(=O)NC(c1ccc(OC)c(OC)c1)c1c(O)ccc2ccccc12 (stereo unspecified)	5.2%	18.7	-12.9%	?	?
CCCCN(CC)Cc1ccc(CNC(=O)Nc2ccc(F)cc2)o1	-25.0%	4.6	11.2µM*	·	·
COc1ccc(-c2cncnc2N)cc1OC	?	-17.5	·	-10.2%	-25.5%
COc1ccc(Nc2nc3ccccc3n3c(N)nnc23)cc1	-0.6%	14.8	·	-5.4%	-6.7%
CC(Oc1ccc(F)cc1)C(=O)Nc1sc2c(c1C(=O)NCc1cccnc1)CCCC2 (stereo unspecified)	-19.0%	35.6	2.51µM*	-21.7%	-25.3%
COc1ccc(CCNC(=O)c2cccc(-n3cnc4cccnc43)c2C)cc1OC	-6.8%	0.0	·	-3.9%	-8.5%
O=c1[nH]cnc2c1sc1nc(-c3ccccc3)c3c(c12)CCCC3	-7.9%	20.7	2.7%	-6.7%	i
CCOC(=O)C1=C(CN(CC)Cc2ccccc2)NC(=O)NC1c1ccc(OC(C)C)cc1 (stereo unspecified)	?	?	·	-2.6%	-7.8%
CO/N=C/NC(=O)NOCc1c(Cl)cccc1Cl	0.0%	-104.0*	-11.0%	-19.5%	·
COCc1nc(-c2cc(Br)ccc2OC)no1	-13.2%	17.0	12.6µM*	-2.9%	·
CNc1ccc2oc(C[C@H]3O[C@@]4(CC[C@H]3C)O[C@H]([C@H](C)C(=O)c3ccc[nH]3)[C@H](C)C[C@H]4C)nc2c1C(=O)O	?	-99.8*	2.24µM*	2.51µM*	3.55µM*
N=c1n(CC(=O)c2ccc([N+](=O)[O-])cc2)c2ccccc2n1Cc1ccccc1Cl	28.2µM*	?	-2.3%	-15.7%	-15.1%
Cc1oc(-c2ccc(Cl)cc2)nc1CN1CCC(C(=O)NCc2cccnc2)CC1	-16.6%	·	14.1µM*	·	·
COc1cc(C(=O)COC(=O)c2cc([N+](=O)[O-])ccc2N2CCOCC2)ccc1OC(F)F	?	-2.7	1.12µM*	-23.4%	-9.2%
NN=C1c2cc(S(=O)(=O)NCCO)ccc2-c2ccc(S(=O)(=O)NCCO)cc21	·	·	·	-10.5%	-7.2%
Cc1ccc(NC(=O)CSc2nc(-c3ccco3)cc(C(F)(F)F)n2)cc1	-24.9%	?	·	-20.2%	-21.8%
COC(=O)c1[nH]c2c(c1C)C(=O)CC(c1ccc(OC)cc1)C2 (stereo unspecified)	-5.9%	-19.4	-16.4%	4.3%	0.8%
CN(C)CCCN(C(=O)CCc1ccccc1)c1nc2ccc(Br)cc2s1	25.1µM*	0.0	-24.4%	?	?
COc1ccc(S(=O)(=O)N/N=C\c2ccc3c(c2)OCO3)c(OC)c1	32.5%	18.0	3.55µM*	-16.0%	-1.6%
CN(C)CCCN(C(=O)CCc1ccccc1)c1nc2ccc(F)cc2s1	-14.6%	-11.9	?	-12.1%	-12.2%
